DENV2 CPE: inhibitors of DENV2 cytopathic effect, primary screen, cell-based, plate reader, single concentration; AID 651640, 2012; hit rate 1.7% among 350,000; CPE inhibition, % at 9.99 µM; DENV2-infected cells, cytopathic effect rescue; in the data active = CPE inhibition above about 20%, passing the limit was not always enough; inconclusive = no clear call, values can overlap the other calls; tested in BHK-21 cells;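 note: 0% = median of neutral control wells and 100% = median of positive control wells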
ERAP1 HTS inh: human ERAP1 aminopeptidase inhibitors, primary screen, biochemical, single point, plate reader; Endoplasmic reticulum aminopeptidase 1 (Homo sapiens), Q9NZ08; recombinant ERAP1, Leu-AMC fluorescence, 60 min; inhibition, % at 10.7 µM; hit rate 0.15% among 340,000;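 active = mean replicate inhibition of at least 30%, or all replicates individually reaching that 30% level; inactive = mean below 30% and not every replicate reaching it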;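 note: 0% = neutral control wells and 100% = L-leucinethiol positive control wells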
Target sequence (Q9NZ08 whole entry, looked up): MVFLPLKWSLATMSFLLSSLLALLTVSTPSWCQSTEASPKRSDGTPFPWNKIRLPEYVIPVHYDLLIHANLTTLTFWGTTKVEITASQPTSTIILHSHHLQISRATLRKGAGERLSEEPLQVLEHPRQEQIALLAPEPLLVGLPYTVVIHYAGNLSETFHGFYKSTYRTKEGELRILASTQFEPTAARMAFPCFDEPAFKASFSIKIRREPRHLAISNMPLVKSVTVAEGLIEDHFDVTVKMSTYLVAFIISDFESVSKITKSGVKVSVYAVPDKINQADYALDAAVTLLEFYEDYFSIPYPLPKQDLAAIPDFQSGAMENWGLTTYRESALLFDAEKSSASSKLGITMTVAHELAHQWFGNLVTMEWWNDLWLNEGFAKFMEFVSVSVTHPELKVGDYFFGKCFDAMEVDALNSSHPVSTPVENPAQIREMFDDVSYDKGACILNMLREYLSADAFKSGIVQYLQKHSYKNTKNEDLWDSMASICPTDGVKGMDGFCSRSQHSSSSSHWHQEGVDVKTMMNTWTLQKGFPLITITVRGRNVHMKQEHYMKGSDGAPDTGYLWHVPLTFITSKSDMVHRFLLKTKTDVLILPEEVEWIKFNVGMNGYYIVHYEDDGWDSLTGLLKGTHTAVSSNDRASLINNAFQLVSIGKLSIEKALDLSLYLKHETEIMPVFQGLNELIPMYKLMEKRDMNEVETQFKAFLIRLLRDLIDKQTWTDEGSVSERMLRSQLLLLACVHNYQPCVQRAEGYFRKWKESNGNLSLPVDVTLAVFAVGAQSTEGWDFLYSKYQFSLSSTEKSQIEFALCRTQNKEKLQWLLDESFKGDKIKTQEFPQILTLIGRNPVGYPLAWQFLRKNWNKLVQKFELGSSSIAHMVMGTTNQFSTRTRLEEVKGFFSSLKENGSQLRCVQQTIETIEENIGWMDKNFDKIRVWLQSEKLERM
AF4-AF9 inh: inhibitors of AF4 peptide binding to AF9, primary screen, biochemical, AlphaScreen, biotin-AF4 peptide, FLAG-AF9, single point; inhibition, % at 10 µM; hit rate 0.47% among 350,000; AID 651704, 2012; Protein AF-9 (Homo sapiens), P42568;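 active = every replicate reaching a set inhibition limit, whatever the replicate mean, cut at about 25% in these data; inconclusive = mean inhibition reaches that limit but some replicates miss it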;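 note: 0% = plate neutral control median and 100% = total signal loss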
ERp5 block: inhibitors of ERp5-driven insulin aggregation, primary screen, biochemical, turbidity, absorbance 650 nm, single point. Protein disulfide-isomerase A6 (Homo sapiens), Q15084. 90 min. inhibition, % at 9.99 µM. hit rate 0.05% among 350,000. AID 651711, 2012;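 active = mean replicate inhibition above about 25%, with every replicate also reaching it, limit read from the data, passing the limit was not always enough; inconclusive = only one of those two criteria met; inactive = neither criterion met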
PDI turbidity: inhibitors of human PDI, primary screen, biochemical, turbidity, single point, plate reader | PDI insulin aggregation turbidity, A650, 90 min | inhibition, % at 10 µM | hit rate 0.052% among 350,000 | AID 588391, 2011;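 active = mean inhibition across replicates of 30% or more, whatever share of single replicates reach that level; inconclusive = mean inhibition below 30% while every single replicate reaches 30%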
AlphaScreen intf: AlphaScreen signal interference counter-screen, dose response, artefact control, biochemical, cherry-picked samples, luminescence; shares compounds with AF4-AF9 inh; hit rate 45% among 530; AID 720494, 2013; AC50, µM (top dose mostly 12 µM), inactives show at the top dose activity change, negative = inhibition; cut-off not given, nearly all actives have AC50 up to about 14 µM
* = called active by the depositor; ? = inconclusive; nt = no result shown; ! = a repeat was not active. A selection: hits, their analogues and other compounds. The true share with any hit is near 1.8%.

SMILES	DENV2 CPE	ERAP1 HTS inh	AF4-AF9 inh	ERp5 block	PDI turbidity	AlphaScreen intf
C[C@@H]1CN([C@H](C)CO)S(=O)(=O)c2ccc(-c3cccnc3)cc2O[C@H]1CN(C)CC1CCOCC1	-2	1	7	4	nt	nt
O=C(C[C@@H]1CC[C@H]2[C@@H](COC[C@@H](O)CN2C(=O)c2cc(Cl)cc(Cl)c2)O1)N1CCc2ccccc2C1	2	0	2	-2	nt	nt
CC1CC(OCC(O)CN2CCOCC2)CC(C)(C)C1 (configuration not stated)	-3	-1	11	-3	7	nt
COCCNC(=O)c1ccc2c(c1)NC(=O)CS2	nt	nt	nt	nt	-3	nt
COc1ccc(C(C(=O)NCc2ccccc2)n2c(-c3ccccn3)nc3ccccc32)cc1 (configuration not stated)	-11	-2	-2	-1	nt	nt
CCc1nc2ccc(C(=O)NC3CCN(Cc4ccccc4)CC3)cn2c1N(C)Cc1ccc(N(C)C)cc1	-6	-2	52*	10	0	8.5µM*
C[C@H](O)C#Cc1ccc2c(c1)O[C@@H](CN(C)C(=O)C1CC1)[C@@H](C)CN([C@H](C)CO)S2(=O)=O	-2	3	-4	4	nt	nt
COc1ccccc1CCNC(=O)C1CCC(=O)N(Cc2ccccc2OC)C1 (configuration not stated)	2	-1	2	-12	4	nt
CCCNC(=O)Nc1ccc2c(c1)C(=O)N(C)C[C@H](OC)[C@@H](C)CN(C(=O)C1CCC1)[C@H](C)CO2	0	0	-1	-6	nt	nt
CC(C)OC(=O)N(C)C[C@H]1OCc2cn(nn2)CCCC(=O)N([C@@H](C)CO)C[C@H]1C	3	-1	1	4	nt	nt
N=C1C=CC(=C(c2ccc(N)cc2)c2ccc(N)cc2)C=C1	-7	1	45*	-9	-9	11µM*
CN1CCN(CCCCOc2ccccc2C=O)CC1	1	3	33*	1	-1	-36%
C[C@@H]1CN([C@H](C)CO)C(=O)c2cc(C#Cc3cccc(F)c3)cnc2O[C@H]1CN(C)C(=O)C1CCC1	-6	1	-1	-1	nt	nt
C[C@@H]1CN([C@@H](C)CO)C(=O)c2cccc(NC(=O)c3ccc(-c4nccs4)cc3)c2O[C@H]1CN(C)C	73*	-2	0	4	nt	nt
COc1ccc(N=C2S/C(=C\c3ccc(Cl)c([N+](=O)[O-])c3)C(=O)N2CCN(C)C)cc1	1	-3	26*	0	3	6.7µM*
C[C@@H]1CN([C@@H](C)CO)C(=O)Cc2cc(N(C)C)ccc2O[C@H]1CN(C)Cc1ccc(Cl)c(Cl)c1	-2	2	48*	-2	nt	12µM*
CCCCn1c(N)c(N(CC)C(=O)c2ccncc2)c(=O)[nH]c1=O	-3	3	0	nt	-9	nt
CCN(CC)c1ccc(N=Cc2ccc([N+](=O)[O-])o2)cc1	-9	2	46*	0	12	-25%
COc1cccc(NC2=C(NCCO)C(=O)c3ccccc3C2=O)c1	?	1	38*	1	-7	14µM*
C[C@H]1CCCCO[C@H](CN(C)Cc2ccc3c(c2)OCO3)[C@@H](C)CN([C@@H](C)CO)C(=O)c2cc(NS(=O)(=O)c3ccc(Cl)cc3)ccc2O1	3	0	8	0	nt	nt
CCN(CC)c1ccc(C(=C2C=CC(=[N+](CC)CC)C=C2)c2ccc(N(CC)CC)cc2)cc1	-3	15	98*	4	15	0.26µM*
COc1ccc2c3c(n(C)c2c1)[C@H](CO)N(C(=O)NC(C)C)CC31CN(C(=O)NC(C)C)C1	7	-5	2	5	nt	nt
C[C@@H]1NC(=O)N[C@@H]1CCCCCC(=O)O	?	0	90*	4	-4	1.1µM*
CCN(C[C@H]1N[C@@](CC)(C(=O)OC)[C@H]2C(=O)N(C)C(=O)[C@@H]12)S(=O)(=O)c1ccc(C(F)(F)F)cc1	52*	-2	-1	-5	15	nt
O=C1OC(c2ccccc2)=C/C1=C/N1CCOCC1	-2	-3	5	-1	-12	nt
SMILES	DENV2 CPE	ERAP1 HTS inh	AF4-AF9 inh	ERp5 block	PDI turbidity	AlphaScreen intf
O=C(O)CCC(=O)NCCn1c(-c2ccccc2)csc1=Nc1ccccc1	?	0	0	-2	1	nt
CC(=Nc1ccc(C)cc1C)c1sc2ccccc2c1O	4	nt	32*	-3	-4	-23%
COc1ccc(N2CCN(C(=O)C3CCCN(S(=O)(=O)c4c(C)noc4C)C3)CC2)cc1 (configuration not stated)	1	nt	28*	1	-1	-5%
CN(C)C(=O)C[C@@H]1C[C@@H]2c3cc(NC(=O)Cc4ccncc4)ccc3O[C@@H]2[C@H](CO)O1	-1	-1	-4	2	nt	nt
CCNC(=O)[C@@H]1[C@@H](CO)[C@@H]2Cn3c(ccc(C4=CCCCC4)c3=O)[C@H]1N2Cc1ccncc1	-4	0	-2	1	nt	nt
CCOC(=O)c1nnn(CC(=O)NC(=O)Nc2ccccc2)c1C(=O)OCC	-4	nt	5	6	2	nt
O=C(c1cccc(F)c1)N1C[C@H]2[C@@H](c3ccccc31)[C@@H](CO)N2C(=O)C1CC1	-11	0	-1	1	nt	nt
Cc1cccc(NC2=C(NCCO)C(=O)c3ccccc3C2=O)c1	0	0	49*	-7	2	-26%
C#CCOCCOCCOCCNc1nc(N2CCN(C(=O)[C@H](CCCN=C(N)N)n3cc(C(N)[C@@H](C)CC)nn3)CC2)nc(N2CCN(C(=O)[C@H](CCCCN)n3cc([C@@H](N)CC(N)=O)nn3)CC2)n1 (some centres not stated)	3	-8	37*	1	3	-13%
Cn1c(-c2ccccc2)cc(=O)c2ccccc21	nt	nt	nt	nt	11	nt
C[C@H](CO)N1C[C@H](C)[C@H](CN(C)S(=O)(=O)c2ccc(F)cc2)Oc2ccc(NC(=O)Nc3ccccc3)cc2C1=O	3	-6	-8	-6	nt	nt
C[C@H](CO)N1C[C@H](C)[C@H](CN(C)Cc2ccccc2)OCCCC[C@H](C)Oc2ccc(NS(=O)(=O)c3ccc(Cl)cc3)cc2C1=O	-20	1	11	1	nt	nt
CS(=O)(=O)N1CCCCN2[C@H](C1)[C@H](c1ccc(C#Cc3ccccn3)cc1)[C@@H]2CO	-1	-2	32*	-1	nt	-16%
COc1ccc(-n2cc(CNCCc3cnc[nH]3)c(-c3cccc(F)c3)n2)cc1	-2	9	30*	1	10	-19%
COc1cccc(C2=NOC(C(=O)NC(C)(C)C)C2)c1 (configuration not stated)	nt	nt	nt	nt	-4	nt
Cc1cccc(N2C(=O)C3CCC(c4ccccc4)CC3C2=O)c1 (configuration not stated)	1	-2	-1	-1	-1	nt
CCOC(=O)c1c(C)n(-c2ccc(C)cc2)c2ccc(OCC(O)CNCCCO)cc12 (configuration not stated)	5	2	27*	4	-6	-19%
Cc1ccsc1C(=O)OCC(=O)N(C)c1c(N)n(Cc2ccccc2)c(=O)[nH]c1=O	-3	-2	-1	0	-2	nt
